SMILES strings stand for the structures. Calls of active or inactive are those of the source.

One assay can be described thus: PSAC antagonists in infected red cells, primary screen, cell-based, P. falciparum Indochina, OD700, 2 h (AID 1155).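 Also: lysis reports solute entry through the parasite surface anion channel PSAC; channel blockers reduce lysis of infected cells.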 Conditions: P. falciparum Indochina infected erythrocytes, osmotic lysis OD700; higher = more signal, called active from +8 up or from −8 down.
`CC(C)N1C(=O)c2ccccc2[C@](C)(C(=O)NCCCN(C)C)[C@@H]1c1ccc(CO)cc1`: the z-score was 0.347 (inactive).

With `C=CCC(OC(C)=O)[C@@H]1[C@@H](N(Cc2ccc(-c3ccccc3)cc2)C(=O)c2ccc(C)cc2)c2cc(OCCCO)ccc2N1C(=O)c1ccc2ccccc2n1` (stereo not given in full), the z-score is -0.883 (inactive).

With `COC(=O)[C@@]1(Cc2ccc(F)cc2)[C@H]2c3cc(C(=O)N4CCCC4)n(Cc4ccc(Cl)c(C(F)(F)F)c4)c3C[C@H]2CN1C(=O)c1ccccc1`, the z-score was 0.895 (inactive).

Turning to `COCCCNC(=O)[C@@]1(Cc2ccccc2I)c2ccccc2C(=O)N(Cc2ccccc2)[C@H]1c1ccc(CO)cc1`, the z-score is 2.37 (inactive).

For the compound `CC(=O)NCCCC[C@@H]1NC(=O)[C@@H]2C[C@H](C(=O)NCc3ccc(F)cc3)[C@H](c3ccc(O)cc3)N2C1=O`, the z-score was 0.549 (inactive).

For the compound `CCOC(=O)C1=CC[C@@H](c2cccc(Cl)c2)N(S(=O)(=O)c2ccc(C)cc2)[C@H]1c1ccc(C#N)cc1`, the z-score was 1.34 (inactive).

As to `CCCNC(=O)[C@@]1(C)c2ccccc2C(=O)N(Cc2cc(C(F)(F)F)cc(C(F)(F)F)c2)[C@H]1c1ccc(CO)cc1`, the z-score was -0.305 (inactive).

`COC(=O)c1c2oc(c1C(=O)OC)C(=O)N[C@H](Cc1ccccc1)Cn1nncc1C1(CCCCC1)NC(=O)N[C@H](CO)CC2`: the z-score is 1.58 (inactive).

As to `CN(C)CCCC[C@@H]1NC(=O)[C@@H]2C[C@H](C(=O)NCc3ccc(F)cc3)[C@H](c3cccc(OCCO)c3)N2C1=O`, the z-score was 0.995 (inactive).

On to `COc1ccc([Si](C)(C)[C@@H]2[C@@H](CCn3cc([C@H](O)c4ccccc4)nn3)O[C@]3(C(=O)N(C)c4ccccc43)[C@H]2C)cc1`, for which the z-score is 0.579 (inactive).

A short description of the next assay: osmotic lysis modulators in infected erythrocytes, primary screen, PSAC antagonist project, cell-based, P. falciparum Indochina, OD700, 3 h (AID 1156). Conditions: higher = more signal, called active from +8 up or from −8 down.
For `COc1ccc(C#Cc2ccc3c(c2)[C@]2(C(=O)N3)[C@H](C(=O)N3CCN(c4ncccn4)CC3)[C@H]3C(=O)O[C@H](c4ccccc4)[C@H](c4ccccc4)N3[C@@H]2c2ccc(O)cc2)cc1`, the z-score is 0.474 (inactive).

With `CCCC[C@H]1C[C@@H]1[C@@H]1N(P(=O)(c2ccccc2)c2ccccc2)[C@](CO)(c2ccccc2)CC12CC2`, the z-score was 2.01 (inactive).

In the case of `O=C(N1CCCCC1)[C@]1(CCS(=O)(=O)c2ccccc2)N=C(c2ccc(OCCCO)cc2)O[C@@H]1c1ccccc1`, the z-score was 2.02 (inactive).

For `OCCCc1cc[n+](Cc2cccc(OC(F)(F)F)c2)cc1`, the z-score is 1.54 (inactive).

`COc1ccc([Si](C)(C)[C@H]2[C@H](CC(=O)N3CCC[C@H]3CO)O[C@@]3(C(=O)N(Cc4cccc(N5CCC5=O)c4)c4ccccc43)[C@@H]2C)cc1`: the z-score is 1.47 (inactive).

As for `CCCNC(=O)[C@@]1(c2ccc([N+](=O)[O-])cc2)CC(=O)N(CC23CC4CC(CC(C4)C2)C3)[C@@H]1c1ccc(CO)cc1I`, the z-score was 1.82 (inactive).

As for `CCCNC(=O)[C@@]1(C)c2ccccc2C(=O)N(Cc2cc(F)cc(C(F)(F)F)c2)[C@H]1c1ccc(CO)cc1`, the z-score is 1.03 (inactive).

Take `C=C[C@H](C)[C@H](OC(=O)Nc1ccc(OC)cc1)c1ccc(O)c2ccccc12`: the z-score is -0.554 (inactive).

Consider `O=c1cccc(-c2ccccc2)o1`, for which the z-score was -0.891 (inactive).

On to `CC1CC/C=C\[C@H]2OC34C=CCN(Cn5nnc6ccccc65)C(=O)[C@H]3N(CCCO)C(=O)[C@@H]4C2C(=O)O1` (stereo not given in full), for which the z-score is -0.264 (inactive).

With `COc1ccc(C#Cc2ccc3c(c2)[C@]2(C(=O)N3)[C@H](c3ccc(OCCO)cc3)N3[C@H](c4ccccc4)[C@H](c4ccccc4)OC(=O)[C@H]3[C@@H]2C(=O)Nc2nc3ccccc3s2)cc1`, the z-score is 2.04 (inactive).

On to `C=C(C(=O)CC[C@H](OC(=O)c1cccnc1)c1ccccc1OCCO)C(C)C`, for which the z-score was 0.611 (inactive).

For the compound `C=CC[C@@]1(C(=O)NCCN2CCOCC2)N=C(c2ccc(OCCCO)cc2)O[C@@H]1c1ccccc1CN=[N+]=[N-]`, the z-score was 2.29 (inactive).

In the case of `C=CCOC(=O)[C@H]1[C@@H]2C(=O)O[C@@H](c3ccccc3)[C@@H](c3ccccc3)N2[C@@H](c2ccc(OCCOC(=O)[C@@H]3C[C@@H]4C(=O)NCC(=O)N4[C@@H]3c3ccc(O)cc3)cc2)[C@]12C(=O)Nc1ccc(I)cc12`, the z-score was 1.49 (inactive).

For `CCOC(=O)C[C@H]1[C@H](OC(=O)c2ccc(C(=O)c3ccccc3)cc2)[C@@H](NC(=O)c2ccc3ccccc3n2)c2cc(OCCCO)ccc2N1C(=O)c1ccc2ccccc2n1`, the z-score is -0.327 (inactive).

Take `C=CCC(OC(C)=O)[C@@H]1[C@@H](N(Cc2ccc(-c3cccc(C(F)(F)F)c3)o2)C(=O)Cc2ccc(OC)cc2)c2cc(OCCCO)ccc2N1C(=O)Cc1ccc(OC)cc1` (stereo not given in full): the z-score is 0.777 (inactive).

In the case of `C=CCC(OC(C)=O)[C@@H]1[C@@H](N(Cc2ccc(-c3ccccc3)cc2)C(=O)c2ccc(C)cc2)c2cc(OCCCO)ccc2N1C(=O)Cc1ccc(OC)cc1` (stereo not given in full), the z-score was -0.774 (inactive).

Consider `C=C(COC)C(=O)CC[C@@H](OC(=O)c1ccccc1-c1ccccc1C(=O)O)c1ccc(CO)o1`, for which the z-score is -2.11 (inactive).

In the case of `CN(C)CCCC[C@@H]1NC(=O)[C@@H]2C[C@H](C(=O)NCCCCCN)[C@H](c3ccc(O)cc3)N2C1=O`, the z-score is 0.494 (inactive).

In the case of `CN(C)CCCN1C(=O)[C@@]2(c3ccc([N+](=O)[O-])cc3)CC(=O)N(C3CCCCC3)[C@@H]2c2ccc(CO)cc21`, the z-score is -1.12 (inactive).

Turning to `O=C1C2C=CC(C(O)c3cccc4ccccc34)N(n3cnnc3)C2C(=O)N1Cc1ccccc1` (stereo not given), the z-score is 0.282 (inactive).

For `COCCCNC(=O)[C@]1(Cc2ccccc2N=[N+]=[N-])N=C(c2ccc(OCCCO)cc2)O[C@@H]1c1ccccc1CN=[N+]=[N-]`, the z-score is 3.17 (inactive).

For the compound `C=C(COC)C(=O)CC[C@H](OC(=O)c1cccnc1)c1ccccc1OCCO`, the z-score was 0.0448 (inactive).

Turning to `CCOC(=O)N1C(c2ccc(OCCCO)cc2)=NC(C(=O)OC)N1C(=O)OCC` (stereo not given), the z-score is 0.873 (inactive).

As for `C=CCOC(=O)[C@H]1[C@@H]2C(=O)O[C@@H](c3ccccc3)[C@@H](c3ccccc3)N2[C@@H](c2ccc(OCCOC(=O)[C@H]3C[C@H]4C(=O)N[C@@H](CCCC[N+](C)(C)C)C(=O)N4[C@H]3c3ccc(O)cc3)cc2)[C@]12C(=O)Nc1ccccc12`, the z-score is 0.857 (inactive).

In the case of `CC(C)N1C(=O)c2ccccc2[C@](C)(C(=O)NCCCN(C)C)[C@@H]1c1ccc(CO)cc1`, the z-score is 0.766 (inactive).

On to `C=CCC(OC(C)=O)[C@@H]1[C@@H](N(Cc2ccc(-c3ccccc3)cc2)C(=O)c2ccc(C)cc2)c2cc(OCCCO)ccc2N1C(=O)c1ccc2ccccc2n1` (stereo not given in full), for which the z-score was -1.19 (inactive).

For the compound `COC(=O)[C@@]1(Cc2ccc(F)cc2)[C@H]2c3cc(C(=O)N4CCCC4)n(Cc4ccc(Cl)c(C(F)(F)F)c4)c3C[C@H]2CN1C(=O)c1ccccc1`, the z-score was 0.923 (inactive).

Take `COCCCNC(=O)[C@@]1(Cc2ccccc2I)c2ccccc2C(=O)N(Cc2ccccc2)[C@H]1c1ccc(CO)cc1`: the z-score is 1.85 (inactive).

With `CC(=O)NCCCC[C@@H]1NC(=O)[C@@H]2C[C@H](C(=O)NCc3ccc(F)cc3)[C@H](c3ccc(O)cc3)N2C1=O`, the z-score is -1.64 (inactive).

As to `CCOC(=O)C1=CC[C@@H](c2cccc(Cl)c2)N(S(=O)(=O)c2ccc(C)cc2)[C@H]1c1ccc(C#N)cc1`, the z-score is 0.0178 (inactive).

As for `CCCNC(=O)[C@@]1(C)c2ccccc2C(=O)N(Cc2cc(C(F)(F)F)cc(C(F)(F)F)c2)[C@H]1c1ccc(CO)cc1`, the z-score was 1.97 (inactive).

Consider `COC(=O)c1c2oc(c1C(=O)OC)C(=O)N[C@H](Cc1ccccc1)Cn1nncc1C1(CCCCC1)NC(=O)N[C@H](CO)CC2`, for which the z-score was 0.52 (inactive).

Consider `CN(C)CCCC[C@@H]1NC(=O)[C@@H]2C[C@H](C(=O)NCc3ccc(F)cc3)[C@H](c3cccc(OCCO)c3)N2C1=O`, for which the z-score was -1.39 (inactive).

As for `COc1ccc([Si](C)(C)[C@@H]2[C@@H](CCn3cc([C@H](O)c4ccccc4)nn3)O[C@]3(C(=O)N(C)c4ccccc43)[C@H]2C)cc1`, the z-score is 1.51 (inactive).

Source of the values: PubChem BioAssay.
